# HT1080 IDH1KD tx = HT-1080 IDH1 knockdown cell toxicity (counter line). HT-1080 IDH1 knockdown viability, ATP luminescence, 48 h. Potency, µM (titrated, usually from 46.1 µM), inactives show at the top dose activity, negative = toxicity, hits mostly cytotoxic. actives 2% (n = 360,000);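 note: 0% = DMSO wells and -100% = cell-free medium wells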
#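 Knockdown cells (IDH1KD HT-1080) received compounds 2 h after plating at 750 cells/well and were kept 48 h at 37 °C in 5% FBS RPMI. A CellTiter-Glo luminescence read gave % activity for curve fitting.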
# DT40 TDP1 no CPT = qHTS for Inhibitors of human tyrosyl-DNA phosphodiesterase 1 (TDP1): qHTS in cells in absence of CPT; DT40 Tdp1-/- hTDP1 cells, no CPT, ATP luminescence, 48 h; Potency, µM (doses to about 46.2 µM), inactives show at the highest dose activity change, negative = growth inhibition, actives largely listed as inhibitors; actives 15% (n = 420,000); AID 686978, 2013; note: nearly all actives have a fitted effect of over 55% in size
#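 Readout: luminescence from CellTiter-Glo after 30 min in the dark at RT. Cells: DT40 Tdp1-/- with stable hTDP1, 400/well. Exposure: compounds alone, ≥48 hr, 37 °C.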
# HT1080NT lethal = kills 2HG-producing HT-1080-NT fibrosarcoma cells; HT-1080-NT fibrosarcoma viability, CellTiter-Glo ATP luminescence, 48 h; Potency, µM (highest dose often 46.1 µM), for inactives: at the highest dose activity, negative = less viability, actives largely listed as cytotoxic; actives 1.6% (n = 360,000); AID 686970;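 note: NT is the 2HG producing partner of a matched IDH1 knockdown line; 0% = DMSO-treated cells and -100% = media-only wells without cells; nearly all actives have a fitted effect of over 55% in size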
#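 Toxicity toward the 2HG-producing NT line was scored as %Activity, normalised to DMSO and no-cell wells, from CellTiter-Glo luminescence after 48 hours' treatment.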
# DT40 TDP1 CPT = growth inhibition of DT40 Tdp1-/-;hTDP1 cells with camptothecin (screen for TDP1 inhibitors) | chicken DT40 Tdp1-/-;hTDP1 cells + 20 nM CPT, ATP luminescence, 48 h | Potency, µM (top dose mostly 46.2 µM), without a hit: top-dose activity change, negative = growth inhibition, actives largely listed as inhibitors | actives 12% (n = 420,000) | AID 686979; note: nearly all actives have a fitted effect of over 55% in size
#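 Chicken DT40 Tdp1-/- cells stably complemented with human TDP1 were seeded at 400 cells/well in medium containing 20 nM camptothecin, exposed to pin-transferred compounds, and grown at 37 °C for at least 48 hr. Viability was read as ATP luminescence.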
# KB-3-1 tox = KB-3-1 parental cell cytotoxicity | KB-3-1 viability, CellTiter-Glo ATP luminescence, 72 h | Potency, µM (highest dose often 46.1 µM), most hits filed as cytotoxic | actives 1.4% (n = 400,000) | AID 1347075; note: nearly all actives have a fitted effect of over 60% in size
#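 KB-3-1 parental drug-naive adenocarcinoma cells in DMEM/10% FBS, incubated 72 h at 37 C with pin-transferred compounds across a concentration series. Viability by CellTiter-Glo luminescence; concentration-response curves fitted after normalization.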
# KB-V1 MDR tox = KB-V1 MDR subline cytotoxicity | KB-V1 MDR cells viability, CellTiter-Glo, 72 h | Potency, µM (top dose mostly 46.1 µM), actives largely listed as cytotoxic | actives 3.4% (n = 400,000); note: nearly all actives have a fitted effect of over 60% in size
#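 Cytotoxicity via CellTiter-Glo luminescence after 72 h compound exposure at 37 degrees C. Cells: drug-selected KB-V1 line, DMEM phenol-red free plus 10% FBS. Compounds tested at multiple concentrations; normalized data fitted to concentration-effect curves.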
# An asterisk follows results filed as active; i = inactive; ? = inconclusive; / = not tested or not shown; ! = not confirmed by another sample. An excerpt weighted towards active compounds, which were near 19% of everything screened. Calls come from the whole dose curve; as a rule, active = well fitted curve in the direction sought with a large enough effect; inconclusive = small, poorly fitted or top-dose-only effect, or another doubt; inactive = no such curve, though single readings can be large; an effect the other way counts as inactive or inconclusive. Unless noted, % is set by controls: 0 for no effect and ±100 for the full control effect; potency is the fitted concentration of half-maximal effect.
SMILES,HT1080 IDH1KD tx,DT40 TDP1 no CPT,HT1080NT lethal,DT40 TDP1 CPT,KB-3-1 tox,KB-V1 MDR tox
CCOP(=O)(CCP(=O)(OCC)OCC)OCC.C[CH2][Sn]([Cl])([Cl])[CH2]C,4.6µM*,0.82µM*,?,0.73µM*,?,?
CCOC(=O)c1cccc(C2=C(CNC(=O)c3ccc([N+](=O)[O-])cc3)[C@H]3CC[C@@H](C2)N3Cc2ccccc2)c1,?,?,?,?,i,?
COc1ccc(NC(=O)CSc2nc(-c3ccco3)cc(C(F)(F)F)n2)cc1OC,/,0.92µM*,/,1.5µM*,/,/
Cn1c(O)c(C=NCCCCCCCCCCC(=O)O)c(=O)n(C)c1=O,-4%,-29%,-3%,-19%,i,i
NC(N)=Nc1ccc2[nH]c3c(c2c1)C[C@@]1(O)[C@H]2Cc4ccc(O)c5c4[C@@]1(CCN2CC1CC1)[C@H]3O5,16µM*,4.6µM*,15µM*,2.3µM*,?,i
C1=NCCc2c1[nH]c1ccccc21,16µM*,?,?,-82%,?,16µM*
Cc1ccc(N2C(=O)NC(=O)/C(=C\c3cc(C)n(-c4sc5c(c4C#N)CCCC5)c3C)C2=O)cc1,?,?,?,?,i,i
Cc1ccccc1N1CCN(C2CCCN(C(=O)Cc3c(C)noc3C)C2)CC1 (stereo not given),-2%,-5%,-3%,-6%,/,/
COC(C)C(O)(C(=O)OC1=CCN2CC[C@H](O)[C@H]12)C(C)C (stereo not given in full),/,21µM*,/,11µM*,/,/
O=C(c1ccc2c(c1)OCO2)C1CCCN(Cc2c(F)cccc2Cl)C1 (stereo not given),6%,?,4%,-28%,i,i
CN(C(=O)Cc1ccc(Cl)c(Cl)c1)[C@H](CN1CCCC1)c1ccccc1,/,12µM*,/,15µM*,/,/
COc1ccc(CNC(=O)C2CCN(C(=O)c3cnn(-c4ccccc4)c3-n3cccc3)CC2)cc1,/,6.5µM*,/,16µM*,i,i
COc1cc(C(=O)Nc2ccc(Br)cc2C(=O)c2ccccc2Cl)cc(OC)c1OC,-8%,23µM*,1%,?,i,?
C=CCC1=C(C)C(OC(=O)C2C(C=C(C)C)C2(C)C)CC1=O (stereo not given),/,24µM*,/,?,/,/
CCn1c(P(C)(=O)O)nc2cc(NC(=O)c3ccccc3F)ccc21,-8%,5%,-13%,-2%,i,i
COc1ccc2c(c1)[nH]c1c(C)nccc12,-7%,20µM*,0%,13µM*,?,23µM*!
COc1ccc(OCC(=O)N2CCN(Cc3ccc4c(c3)OCO4)CC2)cc1,-3%,12%,-4%,-27%,i,i
O=C(NCc1ccc(Cl)cc1)C1CCN(C(=O)c2cnn(-c3ccccc3)c2-n2cccc2)CC1,/,10µM*,/,15µM*,i,i
CC(NCc1ccc(Cl)c(Cl)c1)C(O)c1ccccc1 (stereo not given),?,?,?,16µM*,i,i
CCCC(=O)Nc1cc(C(=O)N2CCC3(CC2)OCCO3)ccc1S(=O)(=O)c1ccc(C)cc1,-2%,-14%,4%,?,i,10µM*
O=C1NC(=O)N(CCC2=CCCCC2)C(=O)/C1=C\c1cccs1,13%,?,0%,?,i,i
CC(C)CCCC(C)C1CCC2C3C(=O)C=C4CC(O)CC[C@@]4(C)C3CC[C@@]12C (stereo not given in full),/,-28%,/,-14%,/,/
O=C1NC(=O)C(=Cc2ccc(Cl)cc2)C(=O)N1,0%,5%,22%,3%,/,i
Oc1cc(Cl)ccc1Oc1ccc(Cl)cc1Cl,-28%,23µM*,?,7.7µM*,i,i
